According to PubChem BioAssay (EPA / NIEHS):
Activity calls are given as the source filed them. Rule for the calls: active = hit-call score of the fitted dose curve at least 0.9, where 1 is the maximum; inactive = score below 0.9.

Key:
[1] = APR_HepG2_CellLoss_72hr: Apredica 72-hour HepG2 Assay for Cell Loss (AID 2282915); conditions: high-content imaging
How it was run: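 HepG2 cells were exposed for 72 hr to compounds at 0.39–200 uM (ten concentrations, duplicate) in 0.5% v/v final DMSO. Nuclei were stained with Hoechst 33342 after 3.7% formaldehyde fixation, imaged at 20x, and counted; fits bidirectional versus DMSO.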

[2] = APR_HepG2_P-H2AX_72hr: Apredica 72-hour HepG2 Assay for H2AX Phosphorylation (AID 2282916); conditions: imaging, actives raise or lower the signal;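 note: phospho-histone H2A.x immunostain intensity per cell marking DNA damage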
How it was run: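 Phospho-histone H2A.x immunofluorescence, multiplexed with Hoechst and c-Jun, quantified by high-content imaging. Compounds applied to HepG2 for 72 h across ten concentrations (0.39–200 uM, 0.5% DMSO), in duplicate; DMSO baseline.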

[3] = APR_HepG2_MitoMembPot_72hr: Apredica 72-hour HepG2 Assay for Mitochondrial Membrane Potential (AID 2282917); conditions: imaging, actives raise or lower the signal
How it was run: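 HepG2 cells exposed 72 h to compounds at 0.39–200 uM (0.5% v/v DMSO, duplicates); MitoTracker Red CMXRos 250 nM loaded 30 min before 3.7% formaldehyde fixation, imaged by HCS fluorescence. Bidirectional fit versus DMSO.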

[4] = APR_HepG2_MitoticArrest_72hr: Apredica 72-hour HepG2 Assay for Mitotic Arrest (AID 2282918); conditions: high-content imaging, actives raise or lower the signal
How it was run: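 HepG2, 72 hr exposure, 0.39–200 uM in duplicate, 0.5% v/v DMSO final. Formaldehyde-fixed, Triton-permeabilized, anti-phospho-histone H3/FITC plus Hoechst. ArrayScan imaging at 20x; curves fit bidirectionally against DMSO baseline.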

[5] = APR_HepG2_MicrotubuleCSK_72hr: Apredica 72-hour HepG2 Assay for Microtubule CSK Stabilty (AID 2282919); conditions: HepG2 microtubule cytoskeleton, high-content imaging, actives raise or lower the signal
How it was run: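 Ten-point dosing (0.39–200 uM, 0.5% DMSO) of HepG2 for 72 hr, with taxol as the cytoskeletal positive control. The cells were formaldehyde-fixed and then stained with alpha-tubulin/Cy5 and Hoechst. Imaging at 20x used a −2 um Z offset for tubulin.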

[6] = APR_HepG2_P-H2AX_24hr: Apredica 24-hour HepG2 Assay for H2AX Phosphorylation (AID 2282920); conditions: high-content imaging, actives raise or lower the signal
How it was run: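 HCS fluorescence imaging of phospho-H2A.x immunostain (with Hoechst 33342 nuclear counterstain) in HepG2 after 24 hr compound exposure; 10 concentrations, 0.39–200 uM, duplicate wells, 0.5% v/v DMSO. Gain or loss of signal fitted relative to DMSO baseline.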

[7] = APR_HepG2_StressKinase_72hr: Apredica 72-hour HepG2 Assay for Stress Kinase (AID 2282921); conditions: HepG2 stress kinase (phospho-c-Jun) imaging, actives raise or lower the signal
How it was run: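 Stress kinase signal is phospho-c-Jun immunofluorescence (1:500 primary, Cy3 secondary) in fixed, permeabilized human HepG2 cells imaged at 20x. Exposure lasted 72 hr over ten concentrations from 0.39 to 200 uM, 0.5% DMSO, in duplicate. Bidirectional fit versus DMSO.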

[8] = APR_HepG2_StressKinase_24hr: Apredica 24-hour HepG2 Assay for Stress Kinase (AID 2282922); conditions: HepG2 stress kinase (phospho-c-Jun) imaging, actives raise or lower the signal
How it was run: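 After 24 hr compound treatment (up to 200 uM, final DMSO 0.5% v/v), HepG2 cells are fixed and multiplex-labeled; phospho-c-Jun intensity is captured by high-content fluorescence imaging and analyzed relative to DMSO.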

[9] = APR_HepG2_MitoMass_72hr: Apredica 72-hour HepG2 Assay for Mitochondrial Mass (AID 2282924); conditions: high-content imaging, actives raise or lower the signal;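 note: MitoTracker Red CMXRos stain intensity per cell imaged as mitochondrial mass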
How it was run: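 Steps: treat HepG2 72 hr (0.39–200 uM, duplicate wells); load MitoTracker Red CMXRos, 250 nM, 30 min; fix with 3.7% formaldehyde, permeabilise with 0.5% Triton X-100; capture images, nuclei via Hoechst 33342; fit bidirectionally against DMSO.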

[10] = APR_HepG2_NuclearSize_72hr: Apredica 72-hour HepG2 Assay for Nuclear Size (AID 2282925); conditions: high-content imaging, actives raise or lower the signal
How it was run: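 Compounds (0.39–200 uM, final DMSO 0.5%) were applied to HepG2 for 72 hr. Cells were then formaldehyde-fixed, permeabilized and labelled with Hoechst 33342. Nuclear diameter was quantified from six images per well.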

[11] = ATG_CRE_CIS: Attagene CIS-FACTORIAL HepG2 Assay for human cAMP Responsive Element (CRE) binding protein 3 (AID 2282926); conditions: HepG2 CRE cis-reporter, Attagene multiplexed mRNA; actives raise or lower the signal
How it was run: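 Readout: fluorescently labelled reporter transcripts resolved by capillary electrophoresis after RT-PCR, taken 24 h post-dosing in transfected HepG2. Endogenous transcription factor activity drives each cis-element reporter; gain or loss of signal fitted relative to DMSO control.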

[12] = target: CCAAT/enhancer-binding protein beta (Homo sapiens) (UniProt P17676); experiment: ATG_C_EBP_CIS: Attagene CIS-FACTORIAL HepG2 Assay for human CCAAT/Enhancer Binding Protein (C/EBP) beta (AID 2282927); conditions: HepG2 Attagene cis-factorial transcription factor reporter; actives raise or lower the signal
How it was run: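 Chemical-treated HepG2 cells (24 h) bearing cis-regulated reporter constructs were processed for total RNA, then reverse transcription, PCR amplification, fluorescent primer extension and fragment analysis; gain- and loss-of-signal were fitted against DMSO.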

[13] = ATG_CMV_CIS: Attagene CIS-FACTORIAL HepG2 Assay for human CMV (Internal Marker) (AID 2282928); conditions: HepG2 CMV promoter reporter, transcription factor profiling; actives raise or lower the signal;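 note: endpoint acts as a background internal control marker rather than a target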
How it was run: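 Bidirectional fits against DMSO are applied to reporter mRNA, read by RT-PCR with capillary electrophoresis, from HepG2 cells exposed 24 h. The endpoint serves as an internal CMV background marker within the cis-factorial reporter panel.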

[14] = ATG_DR4_LXR_CIS: Attagene CIS-FACTORIAL HepG2 Assay for human Liver X Receptor (LXR), DR4 submotif (AID 2282929); conditions: HepG2 Attagene DR4 cis-reporter, mRNA transcription; actives raise or lower the signal
How it was run: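 After transient transfection with multiplexed cis-promoter reporter units, HepG2 cells received test chemicals for 24 h. Reporter mRNA induction, detected by fluorescence after RT-PCR and capillary electrophoresis, was scored relative to DMSO.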

[15] = target: Aryl hydrocarbon receptor (Homo sapiens) (UniProt P35869); experiment: ATG_Ahr_CIS: Attagene CIS-FACTORIAL HepG2 Assay for human Aryl Hydrocarbon Receptor (Ahr) (AID 2282930); conditions: HepG2 AhR cis-factorial reporter transcription; actives raise or lower the signal
How it was run: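 Following 24 h of chemical dosing, transfected HepG2 liver cells with cis-driven reporter units were lysed for RNA; reporter mRNA was quantified via RT-PCR and capillary electrophoresis, and responses fitted bidirectionally from DMSO.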

[16] = ATG_AP_1_CIS: Attagene CIS-FACTORIAL HepG2 Assay for human Activator Protein 1 (AP-1) (AID 2282931); conditions: HepG2 Attagene cis-factorial AP-1 reporter mRNA; actives raise or lower the signal
How it was run: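 After 24 h incubation with test chemical, RNA from transfected HepG2 cells was reverse-transcribed, amplified, fluorescently labelled and digested before capillary electrophoresis. Reporters were driven by cis-regulatory promoters; activity fitted bidirectionally versus DMSO.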

[17] = ATG_AP_2_CIS: Attagene CIS-FACTORIAL HepG2 Assay for human Activator Protein 2 (AP-2) (AID 2282932); conditions: HepG2 AP-2 cis-reporter, Attagene transcription factor profiling; actives raise or lower the signal
How it was run: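 Cells (HepG2) transfected with promoter-driven reporter constructs, treated 24 h. Total RNA reverse-transcribed, reporter cDNA PCR-amplified, FAM-labelled by primer extension, digested, resolved by capillary electrophoresis. Activity fitted both directions versus DMSO.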

[18] = ATG_BRE_CIS: Attagene CIS-FACTORIAL HepG2 Assay for human Bone Morphogenetic Protein (BMP) Response Element (BRE) (AID 2282933); conditions: HepG2 BMP response element reporter, Attagene transcription factor profiling; actives raise or lower the signal
How it was run: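 Gain- or loss-of-signal was derived by bidirectional fitting against DMSO controls. The signal came from reporter mRNA, measured by RT-PCR and capillary electrophoresis, in HepG2 cells transiently carrying multiple reporter units and dosed for 24 h.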

[19] = target: Retinoic acid receptor alpha (Homo sapiens) (UniProt P10276); experiment: ATG_DR5_RAR_CIS: Attagene CIS-FACTORIAL HepG2 Assay for human Retinoic Acid Receptor Alpha (RARE), DR5 submotif (AID 2282934); conditions: HepG2 Attagene cis-factorial RARE DR5 reporter, mRNA; actives raise or lower the signal
How it was run: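 Transfected HepG2 reporter cells are exposed to chemicals for 24 h. Then RNA is extracted and the DR5 element reporter transcript is measured by RT-PCR and capillary electrophoresis, with bidirectional curve fitting relative to DMSO.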

[20] = APR_HepG2_p53Act_72hr: Apredica 72-hour HepG2 Assay for p53 Activation (AID 2282923); conditions: high-content imaging, actives raise or lower the signal;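 note: average cellular p53 protein immunofluorescence intensity in HepG2 cells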
How it was run: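 After 72 h with compound (ten points, 0.39 to 200 uM, final DMSO 0.5% v/v), fixed HepG2 cells were labelled with sheep anti-p53 and Hoechst 33342 and imaged; gain or loss versus DMSO scored.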

Sequence of CCAAT/enhancer-binding protein beta (Homo sapiens) (P17676 whole entry, looked up, the tested form may be a part): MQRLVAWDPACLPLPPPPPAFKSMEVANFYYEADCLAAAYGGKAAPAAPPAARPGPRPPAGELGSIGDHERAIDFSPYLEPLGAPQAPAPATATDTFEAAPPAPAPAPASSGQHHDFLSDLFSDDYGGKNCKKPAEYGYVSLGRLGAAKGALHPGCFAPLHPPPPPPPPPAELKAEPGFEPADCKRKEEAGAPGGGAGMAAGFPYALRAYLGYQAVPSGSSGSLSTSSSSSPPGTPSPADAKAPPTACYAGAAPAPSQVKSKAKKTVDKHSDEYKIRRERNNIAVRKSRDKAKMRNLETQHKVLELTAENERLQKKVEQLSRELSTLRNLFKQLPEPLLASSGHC
Sequence of Retinoic acid receptor alpha (Homo sapiens) (P10276 whole entry, looked up): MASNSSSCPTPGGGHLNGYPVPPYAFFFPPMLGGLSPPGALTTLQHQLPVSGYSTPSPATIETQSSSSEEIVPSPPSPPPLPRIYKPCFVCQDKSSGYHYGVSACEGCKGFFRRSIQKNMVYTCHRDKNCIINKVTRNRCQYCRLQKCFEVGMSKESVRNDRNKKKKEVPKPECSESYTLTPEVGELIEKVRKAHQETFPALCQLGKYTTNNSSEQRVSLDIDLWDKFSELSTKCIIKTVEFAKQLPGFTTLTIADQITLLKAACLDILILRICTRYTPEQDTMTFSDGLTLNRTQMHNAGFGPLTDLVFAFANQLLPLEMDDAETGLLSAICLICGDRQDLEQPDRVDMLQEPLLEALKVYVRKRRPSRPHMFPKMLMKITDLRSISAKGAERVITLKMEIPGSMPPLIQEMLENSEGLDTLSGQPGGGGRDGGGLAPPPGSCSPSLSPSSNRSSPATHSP
Sequence of Aryl hydrocarbon receptor (Homo sapiens) (P35869 whole entry, looked up): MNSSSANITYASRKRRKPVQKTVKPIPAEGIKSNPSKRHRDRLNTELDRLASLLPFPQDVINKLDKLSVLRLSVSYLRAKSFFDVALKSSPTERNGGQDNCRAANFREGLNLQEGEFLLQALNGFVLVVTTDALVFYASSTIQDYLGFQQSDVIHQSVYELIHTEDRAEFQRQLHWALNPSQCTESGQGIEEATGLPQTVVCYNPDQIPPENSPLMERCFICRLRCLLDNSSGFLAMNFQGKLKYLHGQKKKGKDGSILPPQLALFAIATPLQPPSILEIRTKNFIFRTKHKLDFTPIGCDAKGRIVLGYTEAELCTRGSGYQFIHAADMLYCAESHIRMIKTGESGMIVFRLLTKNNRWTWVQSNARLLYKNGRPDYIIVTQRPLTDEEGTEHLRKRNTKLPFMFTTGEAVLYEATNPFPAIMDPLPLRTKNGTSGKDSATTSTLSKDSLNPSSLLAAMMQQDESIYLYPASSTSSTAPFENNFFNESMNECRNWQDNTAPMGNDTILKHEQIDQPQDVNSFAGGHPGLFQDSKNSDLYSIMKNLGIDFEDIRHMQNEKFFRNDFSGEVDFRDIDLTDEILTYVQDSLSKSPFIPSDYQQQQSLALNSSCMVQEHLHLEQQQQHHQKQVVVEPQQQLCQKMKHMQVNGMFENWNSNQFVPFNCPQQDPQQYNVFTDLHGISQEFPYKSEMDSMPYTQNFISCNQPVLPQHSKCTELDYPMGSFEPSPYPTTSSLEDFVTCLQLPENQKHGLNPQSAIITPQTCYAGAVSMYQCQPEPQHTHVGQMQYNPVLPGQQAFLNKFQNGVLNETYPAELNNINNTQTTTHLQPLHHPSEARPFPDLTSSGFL

## N#CN
[1]
  outcome: inactive
[2]
  outcome: inactive
[3]
  outcome: inactive
[4]
  outcome: inactive
[5]
  outcome: inactive
[6]
  outcome: inactive
[7]
  outcome: inactive
[8]
  outcome: inactive
[9]
  outcome: inactive
[10]
  outcome: inactive
[11]
  outcome: inactive
[12]
  outcome: inactive
[13]
  outcome: inactive
[14]
  outcome: inactive
[15]
  outcome: inactive
[16]
  outcome: inactive
[17]
  outcome: inactive
[18]
  outcome: inactive
[19]
  outcome: inactive

## COP(=O)(OC)OC=C(Cl)Cl
[1]
  AC50: 78 µM (active)
[2]
  outcome: inactive
[3]
  outcome: inactive
[4]
  outcome: inactive
[5]
  outcome: inactive
[6]
  AC50: 76.2 µM (active)
[7]
  outcome: inactive
[8]
  outcome: inactive
[9]
  outcome: inactive
[10]
  outcome: inactive
[11]
  outcome: inactive
[12]
  outcome: inactive
[13]
  AC50: 18.4 µM (active)
[14]
  outcome: inactive
[15]
  outcome: inactive
[16]
  AC50: 67.3 µM (active)
[17]
  AC50: 50 µM (active)
[18]
  outcome: inactive

## CC(C)(C)C(O)/C(=C\c1ccc(Cl)cc1Cl)n1cncn1 (stereo not given)
[1]
  AC50: 15.3 µM (active)
[2]
  outcome: inactive
[3]
  outcome: inactive
[4]
  outcome: inactive
[5]
  AC50: 175 µM (active)
[6]
  outcome: inactive
[7]
  outcome: inactive
[8]
  outcome: inactive
[20]
  outcome: inactive
[9]
  outcome: inactive
[10]
  outcome: inactive
[11]
  outcome: inactive
[12]
  outcome: inactive
[13]
  outcome: inactive
[14]
  outcome: inactive
[15]
  outcome: inactive
[16]
  outcome: inactive
[17]
  outcome: inactive
[18]
  outcome: inactive
[19]
  outcome: inactive

## Clc1ccccc1-c1nnc(-c2ccccc2Cl)nn1
[1]
  AC50: 39.7 µM (active)
[2]
  AC50: 46.4 µM (active)
[3]
  outcome: inactive
[4]
  outcome: inactive
[5]
  AC50: 12.8 µM (active)
[6]
  outcome: inactive
[7]
  outcome: inactive
[8]
  outcome: inactive
[9]
  outcome: inactive
[10]
  outcome: inactive
[11]
  outcome: inactive
[12]
  outcome: inactive
[13]
  outcome: inactive
[14]
  outcome: inactive
[15]
  outcome: inactive
[16]
  outcome: inactive
[17]
  outcome: inactive
[18]
  outcome: inactive
[19]
  outcome: inactive

## Cc1[nH]c(=O)n(C(C)(C)C)c(=O)c1Cl
[1]
  outcome: inactive
[2]
  outcome: inactive
[3]
  outcome: inactive
[4]
  outcome: inactive
[5]
  outcome: inactive
[6]
  outcome: inactive
[7]
  outcome: inactive
[8]
  outcome: inactive
[9]
  outcome: inactive
[10]
  outcome: inactive
[11]
  AC50: 30.3 µM (active)
[12]
  AC50: 31.3 µM (active)
[13]
  outcome: inactive
[14]
  outcome: inactive
[15]
  outcome: inactive
[16]
  outcome: inactive
[17]
  outcome: inactive
[18]
  AC50: 50.5 µM (active)
[19]
  outcome: inactive

## COc1cc(OC)nc(NC(=O)NS(=O)(=O)c2cc(NC=O)ccc2C(=O)N(C)C)n1
[1]
  outcome: inactive
[2]
  outcome: inactive
[3]
  outcome: inactive
[4]
  outcome: inactive
[5]
  outcome: inactive
[6]
  outcome: inactive
[7]
  outcome: inactive
[8]
  outcome: inactive
[20]
  outcome: inactive
[9]
  outcome: inactive
[10]
  outcome: inactive
[11]
  outcome: inactive
[12]
  AC50: 13.3 µM (active)
[13]
  outcome: inactive
[14]
  outcome: inactive
[15]
  outcome: inactive
[16]
  outcome: inactive
[17]
  outcome: inactive
[18]
  outcome: inactive
[19]
  outcome: inactive
